This is an account of results in publication PMC5700166.

Common to all, as to test: protein-binding microarray (PBM); PBM: ~300 nM protein, 6 mM HEPES pH 7.8, 80 mM KCl, 0.5 mM EDTA, 0.5 mM EGTA, 6% glycerol, 35 ng/ul poly-dIdC, 1% milk, 1 h, room temperature; Ap Aiptasia and Nv Nematostella (sea anemones) / Co Capsaspora / Aq Amphimedon (sponge) / Dm Drosophila / Hu human; RHD is the Rel homology domain; high values mean tight binding
Holding throughout (conditions): dsDNA, one strand shown

For assay [1], the target named is T1, GST-Ap-NF-kB RHD (Exaiptasia pallida (Aiptasia), UniProt A0A913YAJ5 2-422).
T1 sequence: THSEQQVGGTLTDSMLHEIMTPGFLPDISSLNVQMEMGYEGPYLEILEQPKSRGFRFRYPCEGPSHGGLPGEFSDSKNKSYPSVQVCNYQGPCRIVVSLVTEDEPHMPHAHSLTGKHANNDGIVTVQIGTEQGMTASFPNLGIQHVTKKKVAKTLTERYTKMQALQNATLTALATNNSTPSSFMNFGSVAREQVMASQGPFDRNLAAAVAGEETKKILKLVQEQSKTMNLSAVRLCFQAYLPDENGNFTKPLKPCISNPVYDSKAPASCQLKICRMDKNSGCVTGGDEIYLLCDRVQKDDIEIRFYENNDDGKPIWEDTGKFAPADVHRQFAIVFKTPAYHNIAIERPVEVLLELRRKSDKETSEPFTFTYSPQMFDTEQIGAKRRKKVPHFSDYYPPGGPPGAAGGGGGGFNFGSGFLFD

Assay [2] has as its target T2, GST-Nv-NF-kB (Cys allele) (Nematostella vectensis, UniProt E5G601 2-411).
T2 sequence: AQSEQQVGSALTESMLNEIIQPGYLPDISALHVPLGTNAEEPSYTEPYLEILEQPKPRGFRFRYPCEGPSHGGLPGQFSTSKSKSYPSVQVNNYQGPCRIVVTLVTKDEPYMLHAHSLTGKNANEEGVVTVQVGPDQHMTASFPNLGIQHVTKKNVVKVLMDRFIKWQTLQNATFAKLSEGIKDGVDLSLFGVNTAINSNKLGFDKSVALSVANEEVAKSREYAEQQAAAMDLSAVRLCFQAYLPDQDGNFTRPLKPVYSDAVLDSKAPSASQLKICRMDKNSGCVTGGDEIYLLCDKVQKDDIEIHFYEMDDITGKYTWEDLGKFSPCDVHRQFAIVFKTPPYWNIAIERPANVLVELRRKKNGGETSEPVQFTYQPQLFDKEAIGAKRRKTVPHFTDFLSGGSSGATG

The target of assay [3] is T3, GST-Dm-Relish (Drosophila melanogaster, UniProt Q94527 99-473).
T3 sequence: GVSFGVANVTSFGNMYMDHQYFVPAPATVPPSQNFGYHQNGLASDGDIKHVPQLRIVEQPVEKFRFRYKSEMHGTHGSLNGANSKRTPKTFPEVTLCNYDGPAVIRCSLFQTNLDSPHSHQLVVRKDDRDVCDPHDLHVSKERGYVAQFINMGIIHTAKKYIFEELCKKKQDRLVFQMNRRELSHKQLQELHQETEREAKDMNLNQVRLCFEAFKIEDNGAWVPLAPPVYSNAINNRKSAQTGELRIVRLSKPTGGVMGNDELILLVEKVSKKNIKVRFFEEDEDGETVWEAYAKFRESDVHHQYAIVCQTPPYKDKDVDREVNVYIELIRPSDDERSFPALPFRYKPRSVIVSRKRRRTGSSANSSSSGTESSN

For assay [4], the target named is T4, GST-Aq-NF-kB (Amphimedon queenslandica, UniProt A9Y5G7 2-389).
T4 sequence: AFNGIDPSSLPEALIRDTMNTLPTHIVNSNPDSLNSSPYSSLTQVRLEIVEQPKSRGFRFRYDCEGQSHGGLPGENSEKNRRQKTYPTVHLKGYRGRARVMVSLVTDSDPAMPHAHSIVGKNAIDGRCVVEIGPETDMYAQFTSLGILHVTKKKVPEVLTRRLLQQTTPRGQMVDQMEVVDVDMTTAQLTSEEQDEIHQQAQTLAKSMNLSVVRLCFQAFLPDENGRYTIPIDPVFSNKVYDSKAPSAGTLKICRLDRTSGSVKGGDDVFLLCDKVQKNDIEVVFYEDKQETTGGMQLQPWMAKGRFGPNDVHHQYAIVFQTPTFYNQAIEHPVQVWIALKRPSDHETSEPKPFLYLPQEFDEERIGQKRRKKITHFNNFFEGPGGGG

As for “CCGATTAACATCAGGGATCTACCTGATGTTAATCGGGTCTTGATTCGCTTGACGCTGCTG”, the binding signal is 3.06 z-score in assay [1], 2.58 z-score in assay [2], 7.65 z-score in assay [3] and 4.74 z-score in assay [4].

As to “CCGATTAACATCAGGGATTCCAATGATGTTAATCGGGTCTTGATTCGCTTGACGCTGCTG”, the binding signal in assay [1] is 1.68 z-score; in assay [2] it was 1 z-score; in assay [3], 5.16 z-score; in assay [4] it was 1.78 z-score.

As to “CCGATTAACATCAGGGACAGCCCTGATGTTAATCGGGTCTTGATTCGCTTGACGCTGCTG”, the binding signal in assay [1] was 3.43 z-score; in assay [2], 4.69 z-score; in assay [3] it was 2.23 z-score; in assay [4], 6.35 z-score.

In the case of “CCGATTAACATCAGGAACGCCCCTGATGTTAATCGGGTCTTGATTCGCTTGACGCTGCTG”, the binding signal came out at 3.09 z-score in assay [1], 3.22 z-score in assay [2], 2.09 z-score in assay [3] and 5.42 z-score in assay [4].

As for “CCGATTAACATCAGGGCATACCCTGATGTTAATCGGGTCTTGATTCGCTTGACGCTGCTG”, the binding signal in assay [1] was 2.36 z-score; in assay [2], 3.25 z-score; in assay [3], 3.77 z-score; in assay [4], 5.87 z-score.

With “CCGATTAACATCAGGTAATTCCATGATGTTAATCGGGTCTTGATTCGCTTGACGCTGCTG”, the binding signal in assay [1] was 1.26 z-score; in assay [2] it was 1.89 z-score; in assay [3] it was 4.41 z-score; in assay [4], 3.06 z-score.
